Experimental data from ChEMBL document CHEMBL1961873, “Compounds: GSK PKIS; Assays: Nanosyn kinase panel” (2012).

How the values were obtained:
[1] = biological target: T1, Serine/threonine-protein kinase D2 (Homo sapiens) (UniProt Q9BZL6); conditions: at 1 µM;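 also: mean value of PRKD2 inhibition, from the GSK PKIS screening panel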
T1 sequence (whole entry): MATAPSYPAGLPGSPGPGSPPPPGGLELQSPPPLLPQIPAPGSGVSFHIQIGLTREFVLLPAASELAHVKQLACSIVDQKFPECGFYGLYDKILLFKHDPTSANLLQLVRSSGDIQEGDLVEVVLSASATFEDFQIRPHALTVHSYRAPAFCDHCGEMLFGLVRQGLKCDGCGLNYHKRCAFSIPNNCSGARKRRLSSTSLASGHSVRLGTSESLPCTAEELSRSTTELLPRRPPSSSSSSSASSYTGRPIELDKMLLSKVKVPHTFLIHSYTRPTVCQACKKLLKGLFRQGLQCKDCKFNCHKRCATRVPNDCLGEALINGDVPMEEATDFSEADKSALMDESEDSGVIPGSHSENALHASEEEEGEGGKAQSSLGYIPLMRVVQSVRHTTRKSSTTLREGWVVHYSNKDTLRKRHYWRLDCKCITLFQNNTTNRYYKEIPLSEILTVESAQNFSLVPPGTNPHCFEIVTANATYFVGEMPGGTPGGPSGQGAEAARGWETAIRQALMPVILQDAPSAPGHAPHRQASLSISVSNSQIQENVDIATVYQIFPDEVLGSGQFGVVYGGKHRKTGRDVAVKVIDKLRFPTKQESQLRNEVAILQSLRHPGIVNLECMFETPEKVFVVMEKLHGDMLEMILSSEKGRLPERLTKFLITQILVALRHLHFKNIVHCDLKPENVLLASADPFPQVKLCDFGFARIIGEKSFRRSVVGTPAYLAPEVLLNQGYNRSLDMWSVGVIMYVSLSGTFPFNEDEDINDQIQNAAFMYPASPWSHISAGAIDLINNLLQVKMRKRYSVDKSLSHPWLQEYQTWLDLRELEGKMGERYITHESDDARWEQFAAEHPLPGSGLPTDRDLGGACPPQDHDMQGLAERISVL

[2] = biological target: T2, Serine/threonine-protein kinase D3 (Homo sapiens) (UniProt O94806); conditions: at 0.1 µM
T2 sequence (whole entry): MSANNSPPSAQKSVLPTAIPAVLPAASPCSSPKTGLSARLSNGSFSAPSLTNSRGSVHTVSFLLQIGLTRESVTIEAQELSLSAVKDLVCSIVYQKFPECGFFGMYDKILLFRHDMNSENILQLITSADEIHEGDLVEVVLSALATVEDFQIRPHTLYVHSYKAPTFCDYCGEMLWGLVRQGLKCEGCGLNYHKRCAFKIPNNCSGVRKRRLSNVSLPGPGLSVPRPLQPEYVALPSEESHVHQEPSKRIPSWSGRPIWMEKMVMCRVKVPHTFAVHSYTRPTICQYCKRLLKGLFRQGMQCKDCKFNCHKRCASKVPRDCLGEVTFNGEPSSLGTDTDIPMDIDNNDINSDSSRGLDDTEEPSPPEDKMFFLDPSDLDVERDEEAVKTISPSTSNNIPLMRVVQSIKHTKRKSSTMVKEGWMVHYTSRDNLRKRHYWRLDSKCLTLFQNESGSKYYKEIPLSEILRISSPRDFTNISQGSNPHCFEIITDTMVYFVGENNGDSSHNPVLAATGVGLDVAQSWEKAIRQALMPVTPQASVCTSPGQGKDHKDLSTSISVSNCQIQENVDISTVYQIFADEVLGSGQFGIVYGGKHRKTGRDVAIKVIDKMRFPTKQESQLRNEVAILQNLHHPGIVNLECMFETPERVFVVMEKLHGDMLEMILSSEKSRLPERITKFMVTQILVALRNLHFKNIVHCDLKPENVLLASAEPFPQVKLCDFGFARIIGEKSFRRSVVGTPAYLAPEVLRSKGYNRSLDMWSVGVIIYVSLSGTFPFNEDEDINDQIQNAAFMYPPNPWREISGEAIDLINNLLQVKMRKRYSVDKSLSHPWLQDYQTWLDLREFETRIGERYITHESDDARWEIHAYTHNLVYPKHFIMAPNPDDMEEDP

[3] = biological target: T2, Serine/threonine-protein kinase D3 (Homo sapiens); conditions: at 1 µM
[4] = biological target: T3, cGMP-dependent protein kinase 1 (Homo sapiens) (UniProt Q13976); conditions: at 0.1 µM
T3 sequence (whole entry): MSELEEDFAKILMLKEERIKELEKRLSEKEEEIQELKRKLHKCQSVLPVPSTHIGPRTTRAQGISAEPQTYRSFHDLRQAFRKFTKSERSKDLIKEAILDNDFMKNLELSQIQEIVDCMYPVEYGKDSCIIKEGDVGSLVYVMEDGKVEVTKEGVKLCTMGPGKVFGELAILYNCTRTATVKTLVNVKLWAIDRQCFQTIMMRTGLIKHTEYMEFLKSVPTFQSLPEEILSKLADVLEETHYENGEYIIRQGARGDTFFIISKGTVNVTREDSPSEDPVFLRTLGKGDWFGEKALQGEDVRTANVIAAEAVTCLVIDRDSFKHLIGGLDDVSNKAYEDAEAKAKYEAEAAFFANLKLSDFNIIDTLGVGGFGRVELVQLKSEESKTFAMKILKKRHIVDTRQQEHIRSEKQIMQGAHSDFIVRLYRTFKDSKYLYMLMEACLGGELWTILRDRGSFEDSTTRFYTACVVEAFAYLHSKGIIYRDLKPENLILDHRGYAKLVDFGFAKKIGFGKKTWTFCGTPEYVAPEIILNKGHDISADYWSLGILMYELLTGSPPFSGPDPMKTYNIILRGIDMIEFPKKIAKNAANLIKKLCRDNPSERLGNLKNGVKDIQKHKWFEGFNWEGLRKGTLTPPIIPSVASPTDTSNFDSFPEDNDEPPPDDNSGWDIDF

[5] = biological target: T3, cGMP-dependent protein kinase 1 (Homo sapiens); conditions: at 1 µM
[6] = biological target: T4, cGMP-dependent protein kinase 2 (Homo sapiens) (UniProt Q13237); conditions: at 0.1 µM
T4 sequence (whole entry): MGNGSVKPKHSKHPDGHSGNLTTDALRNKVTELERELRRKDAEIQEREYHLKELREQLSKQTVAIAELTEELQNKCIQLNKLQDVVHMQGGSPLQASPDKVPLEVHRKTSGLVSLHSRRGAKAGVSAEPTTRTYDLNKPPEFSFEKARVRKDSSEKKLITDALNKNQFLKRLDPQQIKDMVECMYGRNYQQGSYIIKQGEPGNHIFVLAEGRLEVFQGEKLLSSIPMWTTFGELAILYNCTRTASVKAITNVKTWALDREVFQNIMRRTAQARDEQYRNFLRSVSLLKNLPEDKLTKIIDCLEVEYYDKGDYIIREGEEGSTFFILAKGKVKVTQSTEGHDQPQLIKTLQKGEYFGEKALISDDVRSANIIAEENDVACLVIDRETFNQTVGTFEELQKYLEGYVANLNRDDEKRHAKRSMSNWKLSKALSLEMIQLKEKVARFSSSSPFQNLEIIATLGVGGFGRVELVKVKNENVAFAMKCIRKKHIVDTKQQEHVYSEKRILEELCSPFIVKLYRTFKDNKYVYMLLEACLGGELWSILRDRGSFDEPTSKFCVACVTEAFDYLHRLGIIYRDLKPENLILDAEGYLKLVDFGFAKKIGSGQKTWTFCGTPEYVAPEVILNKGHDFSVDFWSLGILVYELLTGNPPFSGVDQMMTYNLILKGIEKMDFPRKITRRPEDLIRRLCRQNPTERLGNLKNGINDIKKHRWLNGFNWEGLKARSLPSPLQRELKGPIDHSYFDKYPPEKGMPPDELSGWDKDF

[7] = biological target: T4, cGMP-dependent protein kinase 2 (Homo sapiens); conditions: at 1 µM
[8] = biological target: T5, cAMP-dependent protein kinase catalytic subunit PRKX (Homo sapiens) (UniProt P51817); conditions: at 0.1 µM
T5 sequence (whole entry): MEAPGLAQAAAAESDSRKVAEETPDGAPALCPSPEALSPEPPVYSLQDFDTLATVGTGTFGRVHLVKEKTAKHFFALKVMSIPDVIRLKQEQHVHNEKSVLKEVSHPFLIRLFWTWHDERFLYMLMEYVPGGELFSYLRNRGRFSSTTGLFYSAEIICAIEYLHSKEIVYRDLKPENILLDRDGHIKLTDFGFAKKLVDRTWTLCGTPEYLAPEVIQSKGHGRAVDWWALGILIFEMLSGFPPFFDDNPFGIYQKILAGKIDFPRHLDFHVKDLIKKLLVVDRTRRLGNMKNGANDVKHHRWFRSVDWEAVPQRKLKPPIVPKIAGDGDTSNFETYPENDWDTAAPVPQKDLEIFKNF

[9] = biological target: T5, cAMP-dependent protein kinase catalytic subunit PRKX (Homo sapiens); conditions: at 1 µM
[10] = biological target: Rho-associated protein kinase 1 (Homo sapiens) (UniProt Q13464); conditions: at 0.1 µM;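 also: values are mean percent inhibition of ROCK1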
Rho-associated protein kinase 1 (Homo sapiens), sequence (Q13464 2-1354 limits assumed): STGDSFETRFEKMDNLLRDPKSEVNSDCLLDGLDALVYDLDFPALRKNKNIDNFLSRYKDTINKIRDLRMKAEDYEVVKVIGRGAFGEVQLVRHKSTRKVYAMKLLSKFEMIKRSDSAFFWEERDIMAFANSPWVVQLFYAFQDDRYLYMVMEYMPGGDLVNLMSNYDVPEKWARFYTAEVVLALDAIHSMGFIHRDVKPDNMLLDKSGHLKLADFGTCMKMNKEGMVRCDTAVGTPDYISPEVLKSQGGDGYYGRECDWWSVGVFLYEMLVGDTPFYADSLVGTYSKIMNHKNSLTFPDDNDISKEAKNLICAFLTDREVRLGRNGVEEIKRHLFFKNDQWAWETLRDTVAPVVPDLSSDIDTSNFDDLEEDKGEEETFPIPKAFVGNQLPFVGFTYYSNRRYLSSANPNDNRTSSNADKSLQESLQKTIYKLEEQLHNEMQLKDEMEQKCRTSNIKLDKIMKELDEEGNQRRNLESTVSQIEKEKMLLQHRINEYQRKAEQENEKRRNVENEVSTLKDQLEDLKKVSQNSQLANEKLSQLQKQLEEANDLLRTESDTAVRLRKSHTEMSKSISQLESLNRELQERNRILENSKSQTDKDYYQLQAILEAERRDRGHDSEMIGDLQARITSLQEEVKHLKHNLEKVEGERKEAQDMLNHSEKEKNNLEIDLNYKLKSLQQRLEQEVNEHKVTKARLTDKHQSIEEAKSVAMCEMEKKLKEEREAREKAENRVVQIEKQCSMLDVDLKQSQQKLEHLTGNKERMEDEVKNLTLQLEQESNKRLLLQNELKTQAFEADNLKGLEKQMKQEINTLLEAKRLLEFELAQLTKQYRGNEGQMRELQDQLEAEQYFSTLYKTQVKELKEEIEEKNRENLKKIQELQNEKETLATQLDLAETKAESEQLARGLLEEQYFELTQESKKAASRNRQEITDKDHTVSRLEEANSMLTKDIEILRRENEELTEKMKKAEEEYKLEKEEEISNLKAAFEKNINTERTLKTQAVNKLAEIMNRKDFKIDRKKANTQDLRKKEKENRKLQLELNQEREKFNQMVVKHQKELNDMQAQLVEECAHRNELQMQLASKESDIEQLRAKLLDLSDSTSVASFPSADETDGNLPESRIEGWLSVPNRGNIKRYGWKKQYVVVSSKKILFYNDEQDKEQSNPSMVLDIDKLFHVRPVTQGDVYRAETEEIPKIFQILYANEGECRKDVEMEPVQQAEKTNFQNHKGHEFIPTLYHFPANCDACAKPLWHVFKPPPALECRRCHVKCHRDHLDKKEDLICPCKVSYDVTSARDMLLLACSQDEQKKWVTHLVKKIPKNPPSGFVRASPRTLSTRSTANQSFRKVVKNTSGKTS

| Structure (SMILES) | inhibition [1] | inhibition [2] | inhibition [3] | inhibition [4] | inhibition [5] | inhibition [6] | inhibition [7] | inhibition [8] | inhibition [9] | inhibition [10] |
| --- | --- | --- | --- | --- | --- | --- | --- | --- | --- | --- |
| CC1=C(C(=O)Nc2ccc3[nH]ncc3c2)C(c2ccc3ccccc3c2)CC(=O)N1 (centres undefined) | 6.67% | 3.48% | 8.7% | 12.8% | 53.3% | 12.6% | 53.3% | 33.7% | 75.3% |  |
| Cn1cc(C=C2C(=O)Nc3cccnc32)c2ccccc21 | 9.92% | 3.79% | 10.3% | 1.8% | 3.04% | 1.83% | 3.03% | 0.64% | 0.1% | 1.45% |
| CS(=O)(=O)Nc1ccc(N/C=C2\C(=O)Nc3ccccc32)cc1 | 2.63% | -1.78% | -0.06% | -1.67% | -1.49% | -0.94% | 3.29% | -0.88% | 0.66% | -0.53% |
| COc1ccc(COc2ccc(Cc3cnc(N)nc3N)cc2OC)cc1 | 4.2% | 0.01% | 2.56% | 4.15% | 3.2% | 2.89% | 3.2% | 2.09% | 1.07% | 2.35% |
| c1cnn2ncc(-c3ccnc(Nc4ccc5c(c4)OCCO5)n3)c2c1 | 38.2% | 7.82% | 50.5% | 4.87% | 18.9% | 1.98% | 8.51% | 1.25% | 2.29% | 1.28% |
| COc1cc2ncn(-c3cc(O[C@@H](C)c4ccccc4Cl)c(C(N)=O)s3)c2cc1OC | 2.84% | 4.96% | 4.78% | 3.4% | 4.72% | 4.02% | 5.22% | 3.8% | 3.91% | 2.15% |
| Cc1ccc(C(=O)NC2CCCCC2)cc1-c1ccc(C(=O)NCC2CC2)cc1 | 2.9% | 2.25% | 2.53% | 4.55% | 4.23% | 2.62% | 2.94% | 2.1% | 0.91% | 1.64% |
| Fc1cccc(COc2ccc(Nc3ncnc4cc(-c5ccc[nH]5)sc34)cc2Cl)c1 | -2.9% | -1.25% | -2.13% | 3.64% | 4.28% | 2.82% | 2.46% | 2% | 3.5% | 0.2% |
| CNC(=O)c1cncc(/C=C/c2c(Cl)cccc2Cl)c1 | 3.77% | 1.19% | 4.45% | 4.02% | 5.23% | 1.23% | 4.56% | 1.86% | 1.79% | 1.46% |
| COc1cc(C=NNc2ncnc3c2cnn3-c2ccccc2)ccc1O | 2.86% | 2.52% | 3% | 1.67% | 1.52% | 2.05% | 4.06% | 1.55% | 1.36% | 0.41% |
